Common to all, as to assay: glycan array binding signal (z-score within array); higher = stronger binding
Common to all, as to conditions: glycan notation: IUPAC condensed, linker removed

The target of one experiment is Fuc(a1-2)Gal(b1-4)GlcNAc. In outline:
(§1)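 Glycan array data were curated from 3228 arrays in the Consortium for Functional Glycomics database and kept only where the protein sequence was available. Glycan names were converted to IUPAC-condensed notation, and columns mapping to the same glycan were averaged. The binding signal is a within-array Z-score, averaged across arrays of the same protein sequence at different concentrations or buffers and across linkers. Negative Z-scores can be read as non-binding.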

The target of experiment [1] is Fuc(a1-3)[Gal3S(b1-4)]GlcNAc. The procedure, abridged: as §1
Experiment [2] concerns the target Fuc(a1-3)[Neu5Ac(a2-3)]Gal(b1-4)GlcNAc(b1-3)GalNAc. The procedure, abridged: as §1
Another experiment concerns the target Gal(a1-6)Glc. The procedure, abridged: as §1
A further experiment addresses Gal(b1-4)Glc. The procedure, abridged: as §1
The target of experiment [3] is Gal(b1-4)GlcNAc(b1-2)Man(a1-6)Man(b1-4)GlcNAc(b1-4)GlcNAc. In outline:
as §1

The target of experiment [4] is Gal3S(b1-3)[Fuc(a1-4)]GlcNAc. In outline:
as §1

The target in the next experiment is Gal3S(b1-4)Glc. In outline: as §1
The next experiment concerns the target Gal6S(b1-4)GlcNAc6S. The procedure, abridged:
as §1

Experiment [5] addresses GalNAc(b1-4)GlcNAc(b1-2)Man(a1-3)[GalNAc(b1-4)GlcNAc(b1-2)Man(a1-6)]Man(b1-4)GlcNAc(b1-4)GlcNAc. The procedure, abridged:
as §1

Experiment [6] has as its target GlcNAc(a1-4)Gal(b1-4)GlcNAc(b1-3)Gal(b1-4)Glc. The procedure, abridged:
as §1

Experiment [7] has as its target GlcNAc(a1-4)Gal(b1-4)GlcNAc(b1-3)Gal(b1-4)[Fuc(a1-3)]GlcNAc(b1-3)Gal(b1-4)[Fuc(a1-3)]GlcNAc. The procedure, abridged: as §1
The next experiment deals with GlcNAc(b1-4)GlcNAc. The procedure, abridged: as §1
The target of experiment [8] is GlcNAc(b1-4)GlcNAc(b1-4)GlcNAc(b1-4)GlcNAc(b1-4)GlcNAc. In outline:
as §1

In a further experiment the target is Kdn(a2-6)Gal(b1-4)GlcNAc. The procedure, abridged: as §1
Experiment [9] deals with Man(a1-2)Man(a1-3)[Man(a1-6)]Man(a1-6)[Man(a1-2)Man(a1-3)]Man(b1-4)GlcNAc(b1-4)GlcNAc. The procedure, abridged: as §1
Experiment [10] addresses Neu5Ac(a2-3)Gal(b1-3)GlcNAc6S. The procedure, abridged:
as §1

For experiment [11], the target named is Neu5Ac(a2-3)Gal(b1-3)[Neu5Ac(a2-6)]GalNAc. In outline: as §1
The next experiment addresses Neu5Ac(a2-3)Gal(b1-4)Glc. In outline:
as §1

The target of experiment [12] is Neu5Ac(a2-3)Gal(b1-4)GlcNAc6S. In outline:
as §1

Experiment [13] addresses Neu5Ac(a2-3)Gal(b1-4)[Fuc(a1-3)]GlcNAc(b1-3)Gal(b1-4)GlcNAc. The procedure, abridged: as §1

This excerpt belongs to a sample that is enriched for the strongest signals.

B1: Spy 2007 (Streptococcus pyogenes), Q99XV3 (protein)
chain: MKKGFFLMAMVVSLVMIAGCDKSANPKQPTQGMSVVTSFYPMYAMTKEVSGDLNDVRMIQSGAGIHSFEPSVNDVAAIYDADLFVYHSHTLEAWARDLDPNLKKSKVDVFEASKPLTLDRVKGLEDMEVTQGIDPATLYDPHTWTDPVLAGEEAVNIAKELGRLDPKHKDSYTKNAKAFKKEAEQLTEEYTQKFKKVRSKTFVTQHTAFSYLAKRFGLKQLGISGISPEQEPSPRQLKEIQDFVKEYNVKTIFAEDNVNPKIAHAIAKSTGAKVKTLSPLEAAPSGNKTYLENLRANLEVLYQQLK
With B1, the “glycan array binding signal (z-score)” value is 0.299 with Fuc(a1-2)Gal(b1-4)GlcNAc; 0.277 in experiment [1]; 5.41 in [2]; -0.074 with Gal(a1-6)Glc; -0.461 with Gal(b1-4)Glc; -0.392 in experiment [3]. Further, the “glycan array binding signal (z-score)” value in [4] was 3.35; with Gal3S(b1-4)Glc, -0.543; with Gal6S(b1-4)GlcNAc6S, 5.95; in [5], 3.5; in experiment [6] it was 0.12; in experiment [7], 3.22. Besides, the “glycan array binding signal (z-score)” value with GlcNAc(b1-4)GlcNAc is -0.446; in experiment [8] it was 4.65; with Kdn(a2-6)Gal(b1-4)GlcNAc, -0.715; in experiment [9], -0.649; in experiment [10], -0.663; in experiment [11], 1.08. Moreover, the “glycan array binding signal (z-score)” value came to 0.127 in the experiment with Neu5Ac(a2-3)Gal(b1-4)Glc, 1.47 in experiment [12] and 0.479 in experiment [13].

The values above are taken from the supplement of paper PMC8728848.
